Experiment [1] can be described thus: blood-stage malaria parasite viability loss – strain 3D7, DAPI fluorescence, 100 nL, primary screen (AID 1184).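 Further: parasites grown inside human red blood cells in medium with human serum.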 As to conditions: P. falciparum 3D7 growth, 3 d, higher = more signal.
The target of experiment [2] is Homeobox protein Hox-A13 (Mus musculus) (UniProt Q62424). The experiment can be described thus: disruptors of Hoxa13 oligonucleotide interaction – biochemical, fluorescence polarization, labeled oligonucleotide, primary screen (AID 1185). The following applies: Hoxa13:DNA binding, 15 min, higher = more signal, called active from +8 up or from −8 down. (In fluorescence polarisation assays a small probe gives low polarisation when free and higher when bound to something large.)
Sequence of Homeobox protein Hox-A13 (Mus musculus) (Q62424 whole entry, looked up): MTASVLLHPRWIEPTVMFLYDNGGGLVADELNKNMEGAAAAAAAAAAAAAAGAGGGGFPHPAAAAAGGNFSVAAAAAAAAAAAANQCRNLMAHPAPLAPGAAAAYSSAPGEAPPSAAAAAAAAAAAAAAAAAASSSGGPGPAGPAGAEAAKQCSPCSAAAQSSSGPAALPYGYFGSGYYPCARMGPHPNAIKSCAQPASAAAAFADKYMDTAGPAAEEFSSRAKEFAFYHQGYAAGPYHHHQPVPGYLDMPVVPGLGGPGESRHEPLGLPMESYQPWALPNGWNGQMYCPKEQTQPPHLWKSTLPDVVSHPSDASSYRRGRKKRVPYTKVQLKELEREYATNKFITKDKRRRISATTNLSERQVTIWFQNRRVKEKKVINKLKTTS

A short description of experiment [3]: blockers of DNA damage checkpoint Chk1 activation – imaging, HeLa, hydroxyurea, phospho-Chk1 antibody, percent positive cells, primary screen (AID 1186). As to conditions: hydroxyurea-induced phospho-Chk1 immunofluorescence imaging, higher = more signal.
Experiment [4] can be described thus: blockers of DNA damage checkpoint Chk1 activation – imaging, HeLa, hydroxyurea, phospho-Chk1 nuclear intensity, primary screen (AID 1187). Further: test concentration not given here. The following applies: hydroxyurea-induced phospho-Chk1 immunofluorescence imaging, higher = more signal.

The structures appear in SMILES notation. The source made the active and inactive calls. Unless noted, how the calls were made is not given here.

Regarding `COc1ccc(CCNC(=O)[C@@]2(Sc3ccc(C)cc3)CC(=O)N(Cc3ccccc3)[C@@H]2c2ccc(CO)cc2I)cc1`, the z-score in experiment [1] is -1.01; in experiment [2], -1.1 (inactive); in experiment [3], 0.0564 (inactive); in experiment [4], 0.672 (inactive).
The corresponding values for `CCCCCCC#C[Si](O[C@H](c1ccccc1)c1cn(Cc2ccccc2)nn1)(C(C)C)C(C)C` are -0.934, 1.18 (inactive), -0.766 (inactive) and -0.601 (inactive).
On to `COC(=O)C(CC#Cc1ccc2c(c1)[C@]1(C(=O)N2)[C@H](C(=O)O)[C@H]2C(=O)O[C@H](c3ccccc3)[C@H](c3ccccc3)N2[C@@H]1c1ccc(OCCO)cc1)C(=O)OC`, for which the z-score in experiment [1] was -2.14; in experiment [2], -6.34 (inactive); in experiment [3], -0.192 (inactive); in experiment [4], 0.124 (inactive).
`CC(C)C[C@@H]1NC(=O)[C@@H]2C[C@H](C(=O)NCCCCCNC(=O)CS)[C@H](c3cccc(OCCO)c3)N2C1=O`: the z-score in experiment [1] was -0.37; in experiment [2], -2.89 (inactive); in experiment [3], 0.611 (inactive); in experiment [4], 0.419 (inactive).
Taken in the same sequence, the figures for `COCCOC(=O)N1C(=O)[C@@]2(c3cc(C#CCCO)ccc31)[C@H](c1ccccc1OCCO)N1[C@H](c3ccccc3)[C@H](c3ccccc3)OC(=O)[C@H]1[C@@H]2C(=O)NC[C@H](O)c1ccccc1` were -2.08, -0.117 (inactive), -0.29 (inactive) and -0.429 (inactive).
Regarding `O=C1O[C@@H](c2ccccc2)[C@@H](c2ccccc2)N2[C@@H](c3ccc(OCCO)cc3)[C@]3(C(=O)Nc4ccc(C#CC5(O)CCCCCC5)cc43)[C@@H](C(=O)NC[C@H](O)c3ccccc3)[C@H]12`, the z-score in experiment [1] is -2.21; in experiment [2], -1.22 (inactive); in experiment [3], 0.0477 (inactive); in experiment [4], 0.343 (inactive).
For the compound `CC(C)C[C@@H]1NC(=O)[C@@]23C(=O)N[C@@H](Cc4ccccc4)C2[C@H](C)[C@@]2(C)O[C@H]2C3/C=C/CC/C=C/CNC(=O)[C@@H](C)NC1=O` (some centres undefined), the z-score is -2.13 in experiment [1], -4.78 (inactive) in experiment [2], -0.0396 (inactive) in experiment [3] and 0.292 (inactive) in experiment [4].
Regarding `CC(C)NC(=O)[C@@H]1c2ccccc2C(=O)N(Cc2cc(F)cc(C(F)(F)F)c2)[C@H]1c1ccc(CO)cc1`, the z-score in experiment [1] is -0.327; in experiment [2], -2.19 (inactive); in experiment [3], -0.121 (inactive); in experiment [4] it was 0.0894 (inactive).
Consider `CCN(CC)c1ccc(N2CC=CC34O[C@@H]5C=CCOC(=O)[C@@H]5[C@H]3C(=O)N(C(CO)C(C)C)[C@@H]4C2=O)cc1` (some centres undefined), for which the z-score is -0.45 in experiment [1], -3.03 (inactive) in experiment [2], -0.623 (inactive) in experiment [3] and 0.286 (inactive) in experiment [4].
Turning to `CCCCC(=C=CC[C@@H](O)c1ccc(OCCO)cc1)C[C@@H](O)c1cc(Cl)cc(Cl)c1O`, the z-score in experiment [1] is -2.87; in experiment [2], -3.4 (inactive); in experiment [3] it was -0.806 (inactive); in experiment [4], -0.578 (inactive).
As for `CCN(CC)c1ccc(N2CC=CC34O[C@@H]5C=CCOC(=O)[C@@H]5[C@H]3C(=O)N(C(C)CO)[C@@H]4C2=O)cc1` (some centres undefined), the z-score was 0.339 in experiment [1], -3.29 (inactive) in experiment [2], 0.36 (inactive) in experiment [3] and 0.325 (inactive) in experiment [4].
With `COCCCNC(=O)[C@@]1(Cc2ccccc2)N=C(c2ccc(OCCCO)cc2)O[C@H]1c1ccccc1N=[N+]=[N-]`, the z-score in experiment [1] was -2.43; in experiment [2], -3.11 (inactive); in experiment [3] it was -0.362 (inactive); in experiment [4] it was -0.373 (inactive).
As to `C=CC[C@]1(C(=O)N2CCCCC2)COC(c2ccc(OCCCO)cc2)=N1`, the z-score in experiment [1] was -2.13; in experiment [2], -4.15 (inactive); in experiment [3], -0.8 (inactive); in experiment [4] it was -1.06 (inactive).
The corresponding values for `COc1ccc([Si](C)(C)[C@H]2[C@H](CC(=O)N3Cc4ccccc4C[C@H]3CO)O[C@@]3(C(=O)N(Cc4cccc(N5C(=O)COc6ccccc65)c4)c4ccccc43)[C@@H]2C)cc1` are -2.22, -1.82 (inactive), -0.558 (inactive) and -0.221 (inactive).
`COc1ccc(C#Cc2ccc3c(c2)[C@]2(C(=O)N3)[C@H](c3ccc(O)cc3)N3[C@H](c4ccccc4)[C@H](c4ccccc4)OC(=O)[C@H]3[C@@H]2C(=O)N2CCN(c3ncccn3)CC2)cc1`: the z-score in experiment [1] is -2.28; in experiment [2] it was 0.562 (inactive); in experiment [3], 0.396 (inactive); in experiment [4] it was 0.583 (inactive).
Consider `C=CCC1(CC=C)C[C@H]2CO[C@H](c3ccc(OC)cc3)N2C1=O`, for which the z-score in experiment [1] was -0.682; in experiment [2] it was -0.41 (inactive); in experiment [3] it was -0.063 (inactive); in experiment [4] it was 0.989 (inactive).
Take `CC1CC/C=C\[C@H]2OC34C=CCN(C(C)C)C(=O)[C@H]3N(C(CO)C(C)C)C(=O)[C@@H]4C2C(=O)O1` (some centres undefined): the z-score in experiment [1] is 0.639; in experiment [2] it was -4.54 (inactive); in experiment [3], -0.686 (inactive); in experiment [4], -0.549 (inactive).
Consider `C=CCNC(=O)[C@@H]1[C@H]2C(=O)O[C@H](c3ccccc3)[C@H](c3ccccc3)N2[C@H](c2ccc(O)cc2)[C@@]12C(=O)Nc1ccccc12`, for which the z-score in experiment [1] was -1.73; in experiment [2], -3.58 (inactive); in experiment [3] it was 0.21 (inactive); in experiment [4], 0.399 (inactive).
Consider `C=CC[C@@]1(C(=O)NCc2ccccc2)N=C(c2ccc(OCCCO)cc2)O[C@@H]1c1ccccc1`, for which the z-score is -2.24 in experiment [1], -6.13 (inactive) in experiment [2], -0.762 (inactive) in experiment [3] and -0.974 (inactive) in experiment [4].
As to `C#CCN1C(C(=O)OCC)OC[C@H]1c1ccccc1` (some centres undefined), the z-score is -1.53 in experiment [1], 0.387 (inactive) in experiment [2], -0.285 (inactive) in experiment [3] and 0.0032 (inactive) in experiment [4].
In the case of `C=CCNC(=O)[C@@H]1[C@H]2C(=O)O[C@H](c3ccccc3)[C@H](c3ccccc3)N2[C@H](c2ccc(O)cc2)[C@@]12C(=O)N(C(=O)OCCOC)c1ccc(C#Cc3ccc(OC)cc3)cc12`, the z-score in experiment [1] is -1.08; in experiment [2], -0.182 (inactive); in experiment [3], 0.148 (inactive); in experiment [4], 0.446 (inactive).
On to `C#CCOc1ccc(C[C@H]2C(=O)O[C@H](Cc3ccccc3)[C@H](/C=C/C3CC3)N2CC#C)cc1`, for which the z-score in experiment [1] was -1.13; in experiment [2] it was -0.167 (inactive); in experiment [3], -0.54 (inactive); in experiment [4] it was -0.582 (inactive).
The corresponding values for `CO[C@H]1O[C@H](CO)[C@@H](OC(=O)Nc2ccccc2)[C@H](OC(=O)Nc2ccccc2-c2ccccc2)[C@H]1OC(=O)Nc1ccccc1-c1ccccc1` are -1.81, -3.12 (inactive), -0.796 (inactive) and -0.793 (inactive).
With `CCCCC(=C=CC[C@H](O)c1cccc(OCCO)c1)CCO`, the z-score in experiment [1] is -1.01; in experiment [2], -2.75 (inactive); in experiment [3], -0.0801 (inactive); in experiment [4], -0.401 (inactive).
The corresponding values for `CC(=O)OC(C/C=C\B1OC(C)(C)C(C)(C)O1)c1ccccc1` (centres undefined) are -1.41, -1.28 (inactive), -0.873 (inactive) and -1.16 (inactive).
In the case of `COC(=O)c1c(CC[C@@H](CO)NC(=O)Nc2ccc(OC)cc2)oc(C(=O)Cc2ccccc2)c1C(=O)OC`, the z-score in experiment [1] is -0.83; in experiment [2], -4.5 (inactive); in experiment [3], 0.0211 (inactive); in experiment [4], 0.406 (inactive).
`CC(C)[C@@H](C(=O)O)n1cc(-c2ccccn2)nn1`: the z-score in experiment [1] is -0.461; in experiment [2], -1.37 (inactive); in experiment [3], -0.0368 (inactive); in experiment [4], -0.0613 (inactive).
Taken in the same sequence, the figures for `CC(C)(C)OC(=O)CC[C@]1(C(=O)NCc2ccccc2)N=C(c2ccc(OCCCO)cc2)O[C@H]1c1ccccc1N=[N+]=[N-]` were -2.16, -0.908 (inactive), -0.328 (inactive) and 0.252 (inactive).
Taken in the same sequence, the figures for `C=CCC(OC(C)=O)[C@@H]1[C@@H](N(Cc2ccc(-c3ccccc3)cc2)C(=O)c2ccc(-c3ccccc3)cc2)c2cc(OCCCO)ccc2N1C(=O)c1ccc(-c2ccccc2)cc1` (some centres undefined) were -0.883, -0.513 (inactive), -0.293 (inactive) and 0.122 (inactive).
Consider `O=C1c2ccccc2C(=O)c2cc([C@H]3Oc4ccccc4S(=O)(=O)N4CCC[C@@H]34)ccc21`, for which the z-score in experiment [1] is -1.27; in experiment [2] it was -3.19 (inactive); in experiment [3] it was -0.4 (inactive); in experiment [4], -0.252 (inactive).
For `[N-]=[N+]=Nc1ccccc1[C@H]1OC(c2ccc(OCCCO)cc2)=N[C@@]1(Cc1ccccc1)C(N)=O`, the z-score was -1.96 in experiment [1], -3.95 (inactive) in experiment [2], -0.313 (inactive) in experiment [3] and -0.179 (inactive) in experiment [4].
Regarding `COc1ccc([Si](C)(C)[C@H]2[C@H](CC(=O)N(CCO)Cc3ccccc3)O[C@@]3(C(=O)N(Cc4cccc(N5C(=O)COc6ccccc65)c4)c4ccccc43)[C@@H]2C)cc1`, the z-score is -2.28 in experiment [1], -1.15 (inactive) in experiment [2], -0.567 (inactive) in experiment [3] and 0.722 (inactive) in experiment [4].
For the compound `C=CCN1C(=O)[C@@]2(O[C@@H](CCO)[C@H]([Si](C)(C)c3ccc(OC)cc3)[C@H]2C)c2cc(N(C=O)c3ccccc3)ccc21`, the z-score in experiment [1] is -2.56; in experiment [2] it was -3.62 (inactive); in experiment [3], -1.21 (inactive); in experiment [4], -0.407 (inactive).
The corresponding values for `COCCOC(=O)N1C(=O)[C@@]2(c3ccccc31)[C@H](C(=O)Nc1nc3ccccc3s1)[C@H]1C(=O)O[C@H](c3ccccc3)[C@H](c3ccccc3)N1[C@@H]2c1ccc(O)cc1` are 0.112, 0.895 (inactive), -0.2 (inactive) and 0.3 (inactive).
On to `C=CCN1C(=O)[C@@]2(O[C@@H](CCO)[C@H]([Si](C)(C)c3ccc(OC)cc3)[C@H]2C)c2cc(N3C(=O)c4cccc5cccc3c45)ccc21`, for which the z-score in experiment [1] is -2.57; in experiment [2] it was -2.8 (inactive); in experiment [3], -1.22 (inactive); in experiment [4] it was -0.751 (inactive).
Regarding `NC(=O)NCC#Cc1ccc2c(c1)[C@]1(C(=O)N2)[C@H](c2ccc(OCCO)cc2)N2[C@H](c3ccccc3)[C@H](c3ccccc3)OC(=O)[C@H]2[C@@H]1C(=O)Nc1nc2ccccc2s1`, the z-score is -0.745 in experiment [1], 0.706 (inactive) in experiment [2], 0.0953 (inactive) in experiment [3] and 0.219 (inactive) in experiment [4].

The record behind these values is PubChem BioAssay.
